40 molecules from PubChem BioAssay (Tox21) can be followed below.

Calls of active or inactive are those of the source. Calls follow the shape of the dose curve; as a rule, active = well fitted curve in the direction sought with a large enough effect in the repeat runs; inconclusive = weak or mixed curves; inactive = flat fitted curve, though single readings scatter.
% is scaled to controls: 0 for no effect and ±100 for the full control effect.

One test can be described thus: qHTS assay to test for compound auto fluorescence at 590 nm (red) in HEK293 cells (AID 720679). The following applies: red autofluorescence 540/590 nm; series mostly up to 46 µM; fluorescence, % of fluorescent control: at the top concentration. The method, boiled down: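 Autofluorescence equivalency to Rose Bengal sodium, 540/590nm, in HEK293 cells exposed overnight to 23 nL compound per well.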
As to `CC(C)=CCN1CC[C@]2(C)c3cc(O)ccc3C[C@H]1[C@H]2C`, the “fluorescence, % of fluorescent control” value was -1.47% [at 91.3 µM] (inactive).
For `CN[C@@]1(c2ccccc2Cl)CCCCC1=O`, the “fluorescence, % of fluorescent control” value is -0.0855% (inactive).
`CCNC1(c2cccs2)CCCCC1=O` (centres undefined): the “fluorescence, % of fluorescent control” value is 0.119% [at 18.6 µM] (inactive).
Same read-out and setting: for `CNC(C)CC1CCCCC1` (centres undefined) the value was 0.187% (inactive).
Turning to `CCC1(c2ccccc2)C(=O)NC(=O)N(C)C1=O` (centres undefined), the “fluorescence, % of fluorescent control” value was -0.0249% (inactive).
Still for that read-out and setting: the result for `COc1cc([C@@H]2c3cc4c(cc3[C@@H](O)[C@H]3COC(=O)[C@H]23)OCO4)cc(OC)c1O` reads -1.23% (inactive); that for `CN1CC[C@@]23CCCC[C@@H]2[C@@H]1Cc1ccc(O)cc13`, -0.138% (inactive); that for `CNC(C)Cc1ccccc1` (centres undefined), -0.0263% [at 91.3 µM] (inactive).
Still for that read-out and setting: the result for `CN[C@@H](C)Cc1ccccc1` reads -0.0318% [at 91.3 µM] (inactive); that for `CCCCNC(C)(C)[P+](=O)O`, -0.097% (inactive).
`O=C1C[C@@H]2OCC=C3CN4CC[C@]56c7ccccc7N1[C@H]5[C@H]2[C@H]3C[C@H]46` (tested in a mixture with another compound): the outcome was inactive.
For the molecule `C/C=C(\CC)C(=O)NC(N)=O`, the “fluorescence, % of fluorescent control” value is 0.135% (inactive).
Still for that read-out and setting: for `C[C@]12CCC(=O)C[C@@H]1CC[C@@H]1[C@@H]2CC[C@@]2(C)[C@H]1CC[C@]2(C)O` the value was -0.0469% (inactive).
`Cc1nnc2n1-c1ccc(Cl)cc1C(c1ccccc1)=NC2`: the “fluorescence, % of fluorescent control” value is -0.148% (inactive).
`N#CC(C#N)=Cc1cc(O)c(O)c(O)c1`: the “fluorescence, % of fluorescent control” value is 0.527% (inactive).
Still for that read-out and setting: the result for `O=C(O)CCCO` reads 0.0782% [at 95.7 µM] (inactive); that for `Oc1ccc2c3c1O[C@H]1[C@@H](O)C=C[C@H]4[C@H](C2)NCC[C@@]341`, -0.226% (inactive).
The same measure, in the same setting: for `O=P1(N(CCCl)CCCl)NC(OO)CCO1` (centres undefined) the value was -0.73% (inactive).
Same read-out and setting: for `COC(=O)[C@H]1[C@@H](OC(=O)c2ccccc2)C[C@@H]2CC[C@H]1N2C` the value was 0.113% [at 91.3 µM] (inactive); for `O=C1CN=C(c2ccccc2)c2cc(Cl)ccc2N1`, 0.0357% (inactive).
Regarding `C=C[C@H]1CN2CC[C@H]1C[C@H]2[C@H](OC(=O)OCC)c1ccnc2ccc(OC)cc12`, the “fluorescence, % of fluorescent control” value was -0.448% (inactive).
Still for that read-out and setting: for `CC(C)[C@H]1C(=O)N2CCC[C@H]2[C@]2(O)O[C@](NC(=O)[C@@H]3C[C@@H]4c5cccc6[nH]cc(c56)C[C@H]4N(C)C3)(C(C)C)C(=O)N12` the value was 0.445% (inactive); for `C[C@]12CC[C@H]3[C@@H](CCC4=C(Cl)C(=O)CC[C@@]43C)[C@@H]1CC[C@@H]2O`, -0.197% (inactive); for `Clc1ccc(C(Cn2ccnc2)OCc2csc3c(Cl)cccc23)c(Cl)c1` (centres undefined), -0.278% [at 18.6 µM] (inactive).
Same read-out and setting: for `C[C@@H]1[C@H]2Cc3ccc(O)cc3[C@]1(C)CCN2C` the value was 0.14% [at 95.7 µM] (inactive); for `[H+].[H+].[Hg+2].[O-]B([O-])[O-].[c-]1ccccc1`, 0.123% (inactive); for `c1ccc2c(c1)Sc1ccccc1N2C[C@@H]1CN2CCC1CC2`, -0.752% (inactive).
Still for that read-out and setting: for `C[C@@H](Cc1ccccc1)NCCC(c1ccccc1)c1ccccc1` the value was 0.797% [at 18.6 µM] (inactive).
Regarding `CC[C@H]1[C@@H]2C[C@H]3[C@@H]4N(C)c5ccccc5[C@]45C[C@@H](C2[C@H]5O)N3[C@@H]1O` (some centres undefined), the “fluorescence, % of fluorescent control” value is -0.432% [at 18.6 µM] (inactive).
Turning to `CC(N)Cc1ccc2c(c1)OCO2` (centres undefined), the “fluorescence, % of fluorescent control” value was 0.023% (inactive).
On the same count and under the same terms, the result for `CN1c2ccccc2C(NCCCCCCC(=O)O)c2ccc(Cl)cc2S1(=O)=O` (centres undefined) reads 0.374% (inactive); that for `CN[C@]1(c2ccccc2Cl)CCCCC1=O`, -1.57% (inactive).
`C[C@]12CC[C@@H]3c4ccc(OC(=O)N(CCCl)CCCl)cc4CC[C@H]3[C@@H]1CC[C@@H]2OP(=O)(O)O`: the molecule was classed as inactive.
As to `CC(=O)[C@@]1(O)CC[C@H]2[C@@H]3CCC4=CC(=O)CC[C@]4(C)C3(F)[C@@H](O)C[C@@]21C` (some centres undefined), the “fluorescence, % of fluorescent control” value is 0.29% (inactive).

The nature of the next test: qHTS assay to test for compound auto fluorescence at 535 nm (green) in HEK293 cells (AID 720680). The following applies: green autofluorescence 485/535 nm; series mostly up to 46 µM; fluorescence, % of fluorescein: at the top concentration. In general terms: qHTS replaces the single test concentration by a dilution series.
With `CC(C)=CCN1CC[C@]2(C)c3cc(O)ccc3C[C@H]1[C@H]2C`, the “fluorescence, % of fluorescein” value was -0.112% [at 91.3 µM] (inactive).
The same measure, in the same setting: for `CN[C@@]1(c2ccccc2Cl)CCCCC1=O` the value was 0.111% (inactive); for `CCNC1(c2cccs2)CCCCC1=O` (centres undefined), 0.0529% [at 18.6 µM] (inactive); for `CNC(C)CC1CCCCC1` (centres undefined), 0.0306% (inactive).
On the same count and under the same terms, the result for `CCC1(c2ccccc2)C(=O)NC(=O)N(C)C1=O` (centres undefined) reads 0.0106% (inactive).
On the same count and under the same terms, the result for `COc1cc([C@@H]2c3cc4c(cc3[C@@H](O)[C@H]3COC(=O)[C@H]23)OCO4)cc(OC)c1O` reads -0.0853% (inactive); that for `CN1CC[C@@]23CCCC[C@@H]2[C@@H]1Cc1ccc(O)cc13`, -0.0701% (inactive); that for `CNC(C)Cc1ccccc1` (centres undefined), -0.0074% [at 91.3 µM] (inactive).
For `CN[C@@H](C)Cc1ccccc1`, the “fluorescence, % of fluorescein” value is 0.0096% [at 91.3 µM] (inactive).
On the same count and under the same terms, the result for `CCCCNC(C)(C)[P+](=O)O` reads -0.0008% (inactive).
Consider `O=C1C[C@@H]2OCC=C3CN4CC[C@]56c7ccccc7N1[C@H]5[C@H]2[C@H]3C[C@H]46` (tested in a mixture with another compound), for which the Potency entry was “inactive”.
`O=c1ccc2cc(O[C@@H]3O[C@H](CO)[C@@H](O)[C@H](O)[C@H]3O)c(O)cc2o1`: the “fluorescence, % of fluorescein” value was -0.158% [at 18.6 µM] (inactive).
On the same count and under the same terms, for `C/C=C(\CC)C(=O)NC(N)=O` the value was -0.0339% (inactive); for `C[C@]12CCC(=O)C[C@@H]1CC[C@@H]1[C@@H]2CC[C@@]2(C)[C@H]1CC[C@]2(C)O`, 0.0474% (inactive).
On the same count and under the same terms, the result for `Cc1nnc2n1-c1ccc(Cl)cc1C(c1ccccc1)=NC2` reads -0.0182% (inactive); that for `N#CC(C#N)=Cc1cc(O)c(O)c(O)c1`, 1.37% (inactive); that for `CCCSc1cc(OC)c(CCN)cc1OC`, -0.0935% [at 95.7 µM] (inactive).
Same read-out and setting: the result for `O=C(O)CCCO` reads -0.005% [at 95.7 µM] (inactive).
On to `Oc1ccc2c3c1O[C@H]1[C@@H](O)C=C[C@H]4[C@H](C2)NCC[C@@]341`, for which the “fluorescence, % of fluorescein” value is 0.239% (inactive).
On the same count and under the same terms, for `O=P1(N(CCCl)CCCl)NC(OO)CCO1` (centres undefined) the value was -0.241% (inactive); for `COC(=O)[C@H]1[C@@H](OC(=O)c2ccccc2)C[C@@H]2CC[C@H]1N2C`, -0.0262% [at 91.3 µM] (inactive).
On the same count and under the same terms, for `O=C1CN=C(c2ccccc2)c2cc(Cl)ccc2N1` the value was 0.0672% (inactive); for `C=C[C@H]1CN2CC[C@H]1C[C@H]2[C@H](OC(=O)OCC)c1ccnc2ccc(OC)cc12`, -0.0052% (inactive); for `CCc1cc(OC)c(C[C@@H](C)N)cc1OC`, 0.0249% [at 95.7 µM] (inactive).
Still for that read-out and setting: the result for `CC(C)[C@H]1C(=O)N2CCC[C@H]2[C@]2(O)O[C@](NC(=O)[C@@H]3C[C@@H]4c5cccc6[nH]cc(c56)C[C@H]4N(C)C3)(C(C)C)C(=O)N12` reads 0.37% (inactive).
With `C[C@]12CC[C@H]3[C@@H](CCC4=C(Cl)C(=O)CC[C@@]43C)[C@@H]1CC[C@@H]2O`, the “fluorescence, % of fluorescein” value is 0.103% (inactive).
On the same count and under the same terms, for `Clc1ccc(C(Cn2ccnc2)OCc2csc3c(Cl)cccc23)c(Cl)c1` (centres undefined) the value was -0.0462% [at 18.6 µM] (inactive); for `C[C@@H]1[C@@H]2Cc3ccc(O)cc3[C@@]1(C)CCN2CC1CC1`, 0.103% (inactive); for `C[C@@H]1[C@H]2Cc3ccc(O)cc3[C@]1(C)CCN2C`, -0.0658% [at 95.7 µM] (inactive).
Same read-out and setting: the result for `CC(C)C[C@H]1C(=O)N2CCC[C@H]2[C@]2(O)O[C@](NC(=O)[C@@H]3C[C@@H]4c5cccc6[nH]cc(c56)C[C@H]4N(C)C3)(C(C)C)C(=O)N12` reads 0.426% (inactive); that for `[H+].[H+].[Hg+2].[O-]B([O-])[O-].[c-]1ccccc1`, -0.0862% (inactive); that for `C=CCC1([C@@H](C)CCC)C(=O)NC(=O)NC1=O`, 0.0278% [at 91.3 µM] (inactive).
On the same count and under the same terms, for `c1ccc2c(c1)Sc1ccccc1N2C[C@@H]1CN2CCC1CC2` the value was 0.173% (inactive).
As for `C[C@@H](Cc1ccccc1)NCCC(c1ccccc1)c1ccccc1`, the “fluorescence, % of fluorescein” value is -0.0164% [at 18.6 µM] (inactive).
Consider `CC[C@H]1[C@@H]2C[C@H]3[C@@H]4N(C)c5ccccc5[C@]45C[C@@H](C2[C@H]5O)N3[C@@H]1O` (some centres undefined), for which the “fluorescence, % of fluorescein” value was -0.0163% [at 18.6 µM] (inactive).
Still for that read-out and setting: for `CC(N)Cc1ccc2c(c1)OCO2` (centres undefined) the value was -0.0417% (inactive); for `CN1c2ccccc2C(NCCCCCCC(=O)O)c2ccc(Cl)cc2S1(=O)=O` (centres undefined), 0.0579% (inactive); for `CN[C@]1(c2ccccc2Cl)CCCCC1=O`, 0.0206% (inactive).
For the molecule `C[C@]12CC[C@@H]3c4ccc(OC(=O)N(CCCl)CCCl)cc4CC[C@H]3[C@@H]1CC[C@@H]2OP(=O)(O)O`, the Potency result is “inactive”.
`CC(=O)[C@@]1(O)CC[C@H]2[C@@H]3CCC4=CC(=O)CC[C@]4(C)C3(F)[C@@H](O)C[C@@]21C` (some centres undefined): the “fluorescence, % of fluorescein” value is -0.0669% (inactive).
